Data reported in PubChem BioAssay (NCI).
The panel holds about 79,000 compounds, 15% with a hit somewhere; the sample as a whole holds those more often. Unmarked numbers belong to inactive results. The source made the active and inactive calls. Cut-off read from the data, not from the text of the source: active = growth inhibition above about 70%; inactive = the rest.

Assays:
[1] = NCI Yeast Anticancer Drug Screen. Data for the rad50 strain (AID 155);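 note: 0% = growth of vehicle-only cultures of the same strain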; details: S. cerevisiae rad50 strain growth inhibition, hits give high values
Outline: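 A DNA repair-deficient yeast mutant serves as the test organism; compound-induced growth inhibition is calculated against vehicle-treated cells.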

[2] = NCI Yeast Anticancer Drug Screen. Data for the mec2-1 strain (AID 157); details: S. cerevisiae mec2-1 strain, hits give high values
Outline: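 Cells of the genetically defined mec2-1 yeast strain are incubated with test compound. Inhibition of growth is calculated against vehicle-treated controls.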

[3] = NCI Yeast Anticancer Drug Screen. Data for the sgs1 mgt1 strain (AID 161);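 note: 0% = growth of cultures given vehicle only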; details: S. cerevisiae sgs1 mgt1 strain, hits give high values
Outline: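 Inhibition of yeast growth, normalised to vehicle-treated controls, is reported for a strain bearing genetic alterations in DNA damage repair.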

[4] = NCI Yeast Anticancer Drug Screen. Data for the cln2 rad14 strain (AID 165);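 note: 0% = growth equal to vehicle treated cultures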; details: S. cerevisiae cln2 rad14 strain, hits give high values
Outline: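 The screen exposed genetically defined yeast (cln2 rad14) to test compounds and scored growth inhibition relative to vehicle-treated controls.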

[5] = NCI Yeast Anticancer Drug Screen. Data for the bub3 strain (AID 167); details: S. cerevisiae bub3 mutant strain, hits give high values
Outline: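 Inhibition values come from growth of compound-treated mutant yeast normalised to vehicle-treated controls.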

[6] = NCI Yeast Anticancer Drug Screen. Data for the mlh1 rad18 strain (AID 175); details: S. cerevisiae mlh1 rad18 strain growth inhibition, hits give high values
Outline: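 Compound-treated yeast growth, normalised to vehicle controls. Strain bears defined DNA repair mutations.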

[7] = at 5.0 µM (retest, dose inferred, filed as 0.5)
[8] = at 50.0 µM (retest, dose inferred, filed as 5.0)

| Compound | growth inhibition [1, 7] | growth inhibition [1, 8] | growth inhibition ([1]; at 50.0 µM) | growth inhibition [2, 7] | growth inhibition [2, 8] | growth inhibition ([2]; at 50.0 µM) | growth inhibition [3, 7] | growth inhibition [3, 8] | growth inhibition ([3]; at 50.0 µM) | growth inhibition [4, 7] | growth inhibition [4, 8] | growth inhibition ([4]; at 50.0 µM) | growth inhibition [5, 7] | growth inhibition [5, 8] | growth inhibition ([5]; at 50.0 µM) | growth inhibition [6, 7] | growth inhibition [6, 8] | growth inhibition ([6]; at 50.0 µM) |
| --- | --- | --- | --- | --- | --- | --- | --- | --- | --- | --- | --- | --- | --- | --- | --- | --- | --- | --- |
| CC(=O)N(C1=C(Cl)C(=O)c2ccccc2C1=O)c1ccc(C)cc1 | 99% (active) | 99% (active) | 99.5% (active) | 100% (active) | 100% (active) | 99.5% (active) | 100% (active) | 100% (active) | 99.6% (active) | 100% (active) | 98% (active) | 94% (active) | 99% (active) | 99% (active) | 96.5% (active) | 100% (active) | 100% (active) | 99.5% (active) |
| CCCCc1c2c(nc3c1CC/C(=C\c1ccc([N+](=O)[O-])cc1)C3=O)CCCC2 | 92% (active) | 92% (active) | 88.5% (active) | 97% (active) | 94% (active) | 92.6% (active) | 38% | 92% (active) | 89.8% (active) | 97% (active) | 93% (active) | 88.1% (active) | 98% (active) | 91% (active) | 88.5% (active) | 96% (active) | 88% (active) | 89.6% (active) |
| COc1ccc(OC)c(/C=C2/C(=O)ON=C2C)c1 | -14% | 7% | 42.4% | -11% | 5% | 54.4% | 1% | 27% | 70% (active) | 0% | 14% | 22% | 11% | 23% | 43.5% | 8% | 23% | 22.7% |
| CCC(c1ccc(OC)cc1)C(CC)c1ccc(O)c(CN(C)C)c1 (centres undefined) | -2% | 39% | 60.1% | 0% | 38% | 27.1% | -4% | 86% (active) | 72.9% (active) | -1% | 41% | 38.3% | 4% | 50% | 49% | 3% | 84% (active) | 83.5% (active) |
| CCc1cccc(CC)c1NC1=C(Cl)C(=O)c2ccccc2C1=O | 99% (active) | 99% (active) | -21.1% | 100% (active) | 99% (active) | 5% | 99% (active) | 99% (active) | 14.5% | 95% (active) | 98% (active) | -26.9% | 99% (active) | 98% (active) | 5.15% | 99% (active) | 98% (active) | 19.1% |
| C[n+]1c(-c2ccc(/C=N\NC(=O)c3ccc(C(=O)N/N=C/c4ccc(-c5cn6ccsc6[n+]5C)cc4)cc3)cc2)cn2ccsc21 | 65% | 98% (active) | 90.6% (active) | 81% (active) | 98% (active) | 86.7% (active) | 72% (active) | 98% (active) | 84.5% (active) | 27% | 98% (active) | 86.7% (active) | 86% (active) | 98% (active) | 83.8% (active) | 88% (active) | 97% (active) | 91.5% (active) |
| COC(=O)c1cc(-c2ccc(C)cc2)c2c(=O)n(-c3ccccc3)[nH]c2n1 | 8% | 75% (active) | 72.9% (active) | 5% | 71% (active) | 94.9% (active) | -7% | 51% | 51.1% | 11% | 87% (active) | 94.8% (active) | 4% | 69% | 92.8% (active) | -3% | 85% (active) | 85.9% (active) |
| CC(C)[CH2][Ge]([Cl])([Cl])[Cl] | 1% | -8% | 98.5% (active) | 2% | -2% | 98.8% (active) | 3% | -15% | 98.7% (active) | -2% | -14% | 98.5% (active) | 3% | -3% | 99% (active) | 1% | 1% | 99% (active) |
